This note sets out measurements from PubChem BioAssay (Tox21).

Active and inactive are the calls of the source. The call rests on the fitted dose curve; in most records, active means well fitted activation curve with a large enough effect in the repeat runs; inconclusive means weak or mixed curves; inactive means flat fitted curve, though single readings scatter.
On the % scale 0 is the no-effect control and ±100 the full control effect.

KiSS-1 receptor (Homo sapiens), sequence (Q969F8 whole entry, looked up): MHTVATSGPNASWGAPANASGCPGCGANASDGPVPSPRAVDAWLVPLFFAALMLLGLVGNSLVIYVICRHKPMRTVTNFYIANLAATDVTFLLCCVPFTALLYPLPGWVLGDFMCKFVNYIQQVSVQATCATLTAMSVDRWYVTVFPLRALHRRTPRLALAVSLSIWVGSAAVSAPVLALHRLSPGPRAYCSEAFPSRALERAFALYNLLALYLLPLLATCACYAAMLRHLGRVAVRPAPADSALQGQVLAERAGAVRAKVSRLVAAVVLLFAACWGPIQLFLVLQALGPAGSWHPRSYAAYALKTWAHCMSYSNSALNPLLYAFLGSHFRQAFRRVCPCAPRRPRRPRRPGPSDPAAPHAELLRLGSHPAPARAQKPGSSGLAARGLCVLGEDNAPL

This assay has as its target KiSS-1 receptor (Homo sapiens) (UniProt Q969F8). Briefly: Human kisspeptin (KISS1R) small molecule agonists, calcium flux assay in KISS1R-HEK293 cells (AID 1920064). The following applies: KISS1R-HEK293, calcium flux fluorescence, agonist; series mostly up to 76.8 µM. The procedure, abridged:
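HEK293 cells stably expressing human KISS1R were plated 18 h at 37 °C, loaded with calcium dye for 1 h at 37 °C, then given compound by pin tool. Fluorescence (Ex/Em 480/540) was read kinetically for 3 min.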
For orientation: Calcium flux is commonly read through the fluorescence of an indicator in the cells.
In the case of `CC(C)OCC1CO1` (stereo not drawn), the result was inactive.
Turning to `CCCCCCC(CO)CCCC` (stereo not drawn), the outcome was inactive.
In the case of `S=C(SSSSSSC(=S)N1CCCCC1)N1CCCCC1`, the activation was 1.75% [at 15.8 µM] (inactive).
Consider `CO[Si](CCCS)(OC)OC`, for which the result was inactive.
As to `NC(=O)C(=O)N/N=C/c1ccc([N+](=O)[O-])o1`, the result was inactive.
Consider `O=C(CCCN1CCC(O)(c2ccc(Br)cc2)CC1)c1ccc(F)cc1`, for which the outcome was inactive.
The same measure, in the same setting: the result for `O=C1O[C@@H]2[C@@H](O)[C@H](O)O[C@@H]2[C@H]1O` reads “inactive”; that for `CCc1ccc(CC)cc1`, “inactive”.
On the same count and under the same terms, the value for `CC(C)(C)N(CCO)CCO` was “inactive”.
`O=CCCc1ccccc1`: the outcome was inactive.
For `Cc1oc(-c2ccccc2)nc1CCC(=O)c1ccc(CC2SC(=O)NC2=O)cc1` (stereo not drawn), the outcome was inactive.
Consider `CCCCNc1ccc(NCCCC)c2c1C(=O)c1ccccc1C2=O`, for which the activation is -3.45% [at 15.8 µM] (inactive).
Consider `O=C(O)c1ccncc1`, for which the outcome was inactive.
Take `Clc1cc(Cl)c(-c2c(Cl)c(Cl)cc(Cl)c2Cl)cc1Cl`: the result was inactive.
As for `CC(=O)N(CC(O)CN(C(C)=O)c1c(I)c(C(=O)NCC(O)CO)c(I)c(C(=O)NCC(O)CO)c1I)c1c(I)c(C(=O)NCC(O)CO)c(I)c(C(=O)NCC(O)CO)c1I` (stereo not drawn), the outcome was inactive.
In the case of `CCCCCCCCCCCCS(=O)(=O)Cl`, the activation is 0.356% [at 15.8 µM] (inactive).
As to `CCNC(=O)N1CCN(CCCC(c2ccc(F)cc2)c2ccc(F)cc2)CC1`, the outcome was inactive.
For `CC/C=C\CCOC(=O)c1ccccc1`, the outcome was inactive.
The same measure, in the same setting: the result for `CCc1cc(Cc2cc(CC)cc(C(C)(C)C)c2O)c(O)c(C(C)(C)C)c1` reads “inactive”; that for `CCOC(=O)C1=C(C)NC(C)=C(C(=O)OC)C1c1cccc(Cl)c1Cl` (stereo not drawn), “inactive”; that for `Clc1ccnc(Cl)n1`, “inactive”.
In the case of `OCC(CO)(CO)COCC(CO)(CO)CO`, the outcome was inactive.
On the same count and under the same terms, the value for `OCc1ccccn1` was “inactive”; that for `CCCCC` was “inactive”.
As to `Cc1ccc2c(c1)c1c3n2CCNC3CCC1` (stereo not drawn), the outcome was inactive.
On the same count and under the same terms, the value for `CCOc1ccccc1N` was “inactive”; that for `CC(C(=O)O)c1ccc(C(=O)c2ccccc2)s1` (stereo not drawn) was “inactive”; that for `NS(=O)(=O)c1cc(C(=O)NN2C[C@H]3[C@H]4CCC(C4)[C@H]3C2)ccc1Cl` was “inactive”.
Take `CC1(C)S[C@@H]2[C@H](NC(=O)C(C(=O)O)c3ccccc3)C(=O)N2[C@H]1C(=O)O` (stereo partly drawn): the outcome was inactive.
As to `CC(CC(C#N)(c1ccccc1)C(C)C)N(C)C` (stereo not drawn), the outcome was inactive.
Regarding `O=P(O)(O)C(O)(Cc1cccnc1)P(=O)(O)O`, the outcome was inactive.
Take `C=CCCCC`: the outcome was inactive.
Turning to `CCCCCCCC1CCCC1=O` (stereo not drawn), the outcome was inactive.
